Data from PubChem BioAssay (EPA / NIEHS).
The source made the active and inactive calls. How the source made its calls: active means hit-call score of the fitted dose curve at least 0.9, where 1 is the maximum; inactive means score below 0.9.

Read-out: Paternally Expressed 10 (PEG10), PEG10 (gene 23089)
Test: LTEA_HepaRG_PEG10: Life Technologies and Expression Analysis (LTEA) Assay for Paternally Expressed 10 (PEG10) using HepaRG (AID 2283520);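 on AC50: PEG10 transcript by qRT-PCR normalised to ACTB GAPDH and POLR2A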
Settings: mRNA level, 48 h; actives raise or lower the signal
Description: LTEA_HepaRG is a cell based, multiplexed-readout assay that uses HepaRG, a human liver cell line, with measurements taken at 48 hours after chemical dosing on a 96-well plate.LTEA_HepaRG_PEG10 is one of 102 assay component(s) measured in the LTEA HepaRG cell culture assay. It is a marker of Cell proliferation, survival, death.Data from the assay component LTEA_HepaRG_PEG10 was analyzed into 1 endpoint. This assay endpoint, LTEA_HepaRG_PEG10, was analyzed with bidirectional fitting relative to DMSO as the negative control and baseline of activity. Using a type of inducible reporter, measures of mRNA induction for gain or loss-of-signal activity can be used to understand regulation of transcription factor activity. To generalize the intended target to other relatable targets, this assay endpoint is annotated to the dna binding intended target family, where the subfamily is xenobiotic metabolism.
A total of 1060 chemcials from the ToxCast library were tested in eight-point concentration-response experiments. Cell culture and cytotoxicity assays were conducted at Thermo Fisher Scientific's Custom Services facility (Madison, WI). A single lot of human HepaRG cells (Thermo Fisher Scientific, Frederick, MD) was used for the cell culture experiments. 96-well format collagen type I coated plates of human HepaRG cells were prepared using established methods. Briefly, cryopreserved HepaRG cells were thawed, plated at a density of approximately 100,000 cells/well in HepaRG Thaw, Plate, and General Purpose media (HPRG770, Thermo Fisher Scientific), and incubated for 48 hours. 0.5% DMSO was selected as vehicle control to balance the requisite need of DMSO in HepaRG cultures to maintain differentiation (for example, baseline metabolism, proportions of hepatocytes vs. cholangiocytes), while enabling further hepatic receptor pathway activation (for example, PXR and CAR) in response to chemical exposure. 48 hours after plating, the culture medium was replaced with HepaRG Serum-Free Incudtion Media. Cells were exposed to each test chemical in duplicate and maintained in CO2 incubators for another 48 hours. Chemical plates were thawed to room temperature and 200x concentrations of treatment groups were prepared. 8-point conentration-reponse curves were made with the highest exposure at 100 uM, followed by half-log dilutions, all in 0.5% DMSO. Each test plate contained variouse controls, induction positive controls (1mM phenobarbital), cytotoxicity positive controls ([…] aflatoxin B1), vehicle controls (0.5% DMSO), and total lysis controls (0.5% DMSO). Cell morphology images were taken using an Essen IncuCyte FLR automated microscope, with six 96-well plates imaged in about 24 minutes. Images were captured and exported and JPEG files. Spent culture media was transfered to black-well plates for the LDH assay, and remaining media was sorted at -80 C for later use. Cells were treated with RLT buffer and frozen until shipped for gene expression analysis. Total RNA was isolated from the cell suspension in 75 uL of Buffer RLT (Qiagen, Germantown, MD 20874) by Quintiles/Expression Analysis (Durham, NC) using a custom isolation procedure. Total RNA from each plate well was transferred to a preamplification plate. Fluidigm's 96.96 Dynamic ArrayTM (Fluidigm, Amsterdam, the Netherlands) technology was used for gene expression analyses by quantitative reverse transcription polymerase chain reaction (qRT-PCR, performed by Quintiles/Expression Analysis, Durham, NC)89. Standard TaqManTM Assays (Applied Biosystems/ThermoFisher Scientific, Foster City, CA) were used to assess the expression of 93 genes selected based on their selectivity and sensitivity to important hepatic receptors known to be modulated by environmental chemicals; importance in human hepatocyte functionality; and hepatotoxicity. […]

| Structure (SMILES) | outcome | AC50 |
| --- | --- | --- |
| C[C@]12C=CC(=O)C=C1CC[C@H]1[C@@H]3C[C@@H](O)[C@](O)(C(=O)CO)[C@@]3(C)C[C@H](O)[C@@]12F | inactive |  |
| NC(N)=O | inactive |  |
| CCCC(CCC)C(=O)O | inactive |  |
| Cc1nccn1-c1ccc(Sc2cccc(C3(C(N)=O)CCOCC3)c2)cc1 |  | 2.9 µM (active) |
| COS(C)(=O)=O | inactive |  |
| OC(CCl)CCl | inactive |  |
| CCCCCCOC(=O)CC(CC(=O)OCCCCCC)(OC(=O)CCC)C(=O)OCCCCCC | inactive |  |
| CCOC(N)=O | inactive |  |
| CC[C@H](C)C(=O)O[C@H]1C[C@H](O)C=C2C=C[C@H](C)[C@H](CC[C@@H](O)C[C@@H](O)CC(=O)O)[C@H]21 | inactive |  |
| O=C1CN(N=Cc2ccc([N+](=O)[O-])o2)C(=O)N1 | inactive |  |
| OC[C@H]1O[C@@](CO)(O[C@H]2O[C@H](CO)[C@@H](O)[C@H](O)[C@H]2O)[C@@H](O)[C@@H]1O | inactive |  |
| C=CCc1cc(S(=O)(=O)c2ccc(O)c(CC=C)c2)ccc1O |  | 71 µM (active) |
| CCCCCCCCN(C)C | inactive |  |
| Nc1ccn([C@@H]2O[C@H](CO)[C@@H](O)[C@@H]2O)c(=O)n1 | inactive |  |
| c1ccc(C(O[C@@H]2CCCN(CCc3ccc4c(c3)OCO4)C2)c2ccccc2)cc1 |  | 13.1 µM (active) |
| O=S(=O)(O)c1ccc(N=Nc2c(O)ccc3cc(S(=O)(=O)O)ccc23)cc1 | inactive |  |
| NC(=O)NN=Cc1ccc([N+](=O)[O-])o1 | inactive |  |
| C[C@@H](Oc1ccc(CNC(=O)c2cccnc2Oc2ccc3c(c2)OCO3)c(F)c1)C(=O)O | inactive |  |
| Cc1nc(-c2ccccn2)ncc1C(=O)Nn1cc(C)c2cc(F)ccc21 |  | 34.2 µM (active) |
| CC(C)c1nnc2ccc(-c3ocnc3-c3cc(F)ccc3F)cn12 | inactive |  |

| Structure (SMILES) | outcome | AC50 |
| --- | --- | --- |
| OC(Cn1cncn1)(Cn1cncn1)c1ccc(F)cc1F | inactive |  |
| CCCCCCCC/C=C\CCCCCCCC(=O)OC[C@@H](O)[C@H]1OC[C@H](O)[C@H]1O | inactive |  |
| OCC(CO)(CO)CO | inactive |  |
| c1ccc2cc3ccccc3cc2c1 | inactive |  |
| NNC(=O)c1ccncc1 | inactive |  |
| O=C(O)c1cccc(C[C@@H]2COc3ccc(OCc4nc5cc(F)ccc5s4)cc3[C@@H]2O)c1 |  | 50 µM (active) |
| O=S1(=O)CCCO1 | inactive |  |
| CCOc1ccc2[nH]cc(C(=O)NCc3ccccc3)c(=O)c2n1 |  | 50 µM (active) |
| CCCc1ccccc1 | inactive |  |
| CC(C)C(=O)Nc1ccc([N+](=O)[O-])c(C(F)(F)F)c1 |  | 13.5 µM (active) |
| CCN(CC)C(=S)SSC(=S)N(CC)CC | inactive |  |
| CCn1nc(C)c2c1C(=O)NCC(c1ccc(O)cc1)=N2 | inactive |  |
| CCCCC(CC)C(=O)OCCOCCOCCOC(=O)C(CC)CCCC (stereo not given) | inactive |  |
| OCc1ccccc1 | inactive |  |
| COCc1nnc(-c2ccc[n+]([O-])c2)n1-c1c(Cl)c(Cl)cc2[nH]c(=O)c(=O)[nH]c12 | inactive |  |
| CNC(C)=O | inactive |  |
| Cn1cc[nH]c1=S | inactive |  |
| Cc1ncc([C@@H](CCCCCCc2ccc3c(n2)NCCC3)CC(=O)O)cn1 | inactive |  |
| CCc1ccc(O)c(C(C)(C)C)c1 | inactive |  |
| c1ccc2c(c1)-c1cccc3c1c-2cc1ccccc13 |  | 8.43 µM (active) |
